According to PubChem BioAssay AID2568 (National Center for Advancing Translational Sciences (NCATS), 2010):
Inconclusive results are not listed. A number with no mark means an inactive call. The source made the active and inactive calls. Calls follow the shape of the full dose curve.

molecular target: Neuropeptide S receptor (Homo sapiens) (UniProt Q6W5P4); test: Confirmation Concentration-Response Assay for Antagonists of the Neuropeptide S Receptor: cAMP Signal Transduction, SAR for Probe; details: CHO-NPSR cells, cAMP TR-FRET, antagonist mode; series mostly up to 47.8 µM; activity change, negative = inhibition: at the top concentration
Sequence (Q6W5P4 whole entry, looked up): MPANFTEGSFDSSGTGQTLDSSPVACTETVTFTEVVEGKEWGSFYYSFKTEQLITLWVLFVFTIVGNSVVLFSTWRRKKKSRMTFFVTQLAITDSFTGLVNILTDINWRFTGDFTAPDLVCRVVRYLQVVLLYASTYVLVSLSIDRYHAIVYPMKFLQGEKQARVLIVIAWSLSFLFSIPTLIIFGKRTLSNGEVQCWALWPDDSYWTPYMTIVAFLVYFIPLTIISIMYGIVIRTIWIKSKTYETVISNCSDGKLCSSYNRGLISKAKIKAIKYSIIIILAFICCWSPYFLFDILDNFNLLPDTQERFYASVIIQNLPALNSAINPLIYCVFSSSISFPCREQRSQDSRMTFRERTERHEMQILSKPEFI
How it was run: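 CHO cells stably expressing NPSR (1200 cells/well, cultured 16–30 h) received compound at up to 46 μM final. They were then stimulated for 60 min at 37 °C with reagent containing 100 nM NPS and RO-201724. cAMP was read by LANCE TR-FRET (665/620 ratio), and IC50 came from Hill-equation fits.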

Structure (SMILES)	activity change, negative = inhibition [%]	Potency
Cc1c(P(=S)(c2ccccc2)c2ccccc2)c2ccccc2n1C(=O)Cc1ccccc1	-16.5	
COc1cccc(C2c3c(ncn(-c4ccc(C#N)cc4)c3=N)Oc3ccc4ccccc4c32)c1 (centres undefined)		15.4 µM (active)
COc1cccc(C2c3c(ncn(-c4cccc(C)c4)c3=N)Oc3ccc4ccccc4c32)c1 (centres undefined)		12.2 µM (active)
O=C(NCc1ccccc1)n1cc(P(=S)(c2ccccc2)c2ccccc2)c2ccccc21	-17.7	
Cc1c(P(=S)(c2ccccc2)c2ccccc2)c2ccccc2n1C(=O)NCc1ccc(F)cc1		31.5 µM (active)
COc1cccc(C2c3c(ncn(-c4cccc(F)c4)c3=N)Oc3ccc4ccccc4c32)c1 (centres undefined)		3.87 µM (active)
COc1cccc(C2c3c(ncn(-c4ccncc4)c3=N)Oc3ccc4ccccc4c32)c1 (centres undefined)		19.4 µM (active)
O=P(c1ccccc1)(c1ccccc1)c1cnc2ccccn12	-17.1	
Cc1c(P(=S)(c2ccccc2)c2ccccc2)[n+]2ccccc2n1CC(=O)c1ccccc1		4.45 µM (active)
Cc1c(C(O)(c2ccccc2)c2ccccc2)[n+]2ccccc2n1C	-2.91	
Cc1c(P(=S)(c2ccccc2)c2ccccc2)c2ccccc2n1C(=O)NCc1ccccc1		31.5 µM (active)
Cc1nc2ccccn2c1P(=O)(c1ccccc1)c1ccccc1	-20.8	
COc1cccc(C2c3c(ncn(-c4ccccc4Cl)c3=N)Oc3ccc4ccccc4c32)c1 (centres undefined)		12.2 µM (active)
COc1ccc(C2c3c(n(CCCc4ccccc4)cnc3=N)Oc3ccc4ccccc4c32)cc1OC (centres undefined)		24.4 µM (active)
COc1ccc(C2c3ccccc3Oc3ncn(CCN4CCOCC4)c(=N)c32)cc1OC (centres undefined)		6.14 µM (active)
COc1ccc(C2c3c(nc(CCc4ccccc4)[nH]c3=O)Oc3ccc4ccccc4c32)cc1OC (centres undefined)	-11.2	
COc1ccc(C2c3ccc4ccccc4c3Oc3ncn(CCN4CCOCC4)c(=N)c32)cc1OC (centres undefined)		48.7 µM (active)
COc1cccc(C2c3c(ncn(-c4cccc(Cl)c4)c3=N)Oc3ccc4ccccc4c32)c1 (centres undefined)		15.4 µM (active)
COc1ccc(C2c3c(ncn(Cc4ccccc4)c3=N)Oc3ccc4ccccc4c32)cc1OC (centres undefined)		19.4 µM (active)
